Measured values from ChEMBL document CHEMBL3988442, “University of Dundee, Small-Polar-MMV Screening Library” (2021).
For some of these results: Results with a measured potency or affinity are listed apart.

Key:
Set-up in all cases: scale not given: direction of the effect not stated beside the values
[1] = molecular target: Protein translocase subunit SecA (Escherichia coli (strain K12)) (UniProt P10408); experiment: Assay to Identify E. coli SecA ATPase Inhibitors; format: functional; conditions: 30 µM
Chain of Protein translocase subunit SecA (Escherichia coli (strain K12)) (P10408 whole entry): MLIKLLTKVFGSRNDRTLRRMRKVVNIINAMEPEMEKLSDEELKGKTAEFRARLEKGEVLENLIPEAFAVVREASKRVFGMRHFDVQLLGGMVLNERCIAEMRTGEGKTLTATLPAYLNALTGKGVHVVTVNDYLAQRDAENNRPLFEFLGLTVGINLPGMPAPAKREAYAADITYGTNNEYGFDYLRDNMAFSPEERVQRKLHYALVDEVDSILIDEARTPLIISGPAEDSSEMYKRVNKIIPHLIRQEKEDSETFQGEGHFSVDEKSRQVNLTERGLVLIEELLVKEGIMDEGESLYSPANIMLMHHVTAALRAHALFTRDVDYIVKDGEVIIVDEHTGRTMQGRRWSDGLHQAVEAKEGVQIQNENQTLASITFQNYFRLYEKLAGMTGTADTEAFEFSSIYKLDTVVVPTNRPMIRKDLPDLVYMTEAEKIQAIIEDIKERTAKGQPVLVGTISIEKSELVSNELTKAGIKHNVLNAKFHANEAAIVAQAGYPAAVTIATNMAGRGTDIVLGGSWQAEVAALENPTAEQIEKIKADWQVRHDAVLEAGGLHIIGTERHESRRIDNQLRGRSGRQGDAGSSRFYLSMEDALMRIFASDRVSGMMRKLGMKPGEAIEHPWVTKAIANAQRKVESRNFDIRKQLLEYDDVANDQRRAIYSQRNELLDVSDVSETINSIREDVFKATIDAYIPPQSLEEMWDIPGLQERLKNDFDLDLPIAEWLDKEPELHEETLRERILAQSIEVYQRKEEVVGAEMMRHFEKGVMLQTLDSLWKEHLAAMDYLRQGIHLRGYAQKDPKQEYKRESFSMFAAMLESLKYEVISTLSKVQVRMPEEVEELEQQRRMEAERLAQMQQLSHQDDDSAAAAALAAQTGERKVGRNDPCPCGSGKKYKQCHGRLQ

[2] = molecular target: T1, Ubiquitin-activating enzyme e1, putative (Leishmania donovani (strain BPK282A1)) (UniProt E9BSI1); experiment: Leishmania donovani Ubiquitin Activating Enzyme (LdE1); format: functional; conditions: 30 µM
T1 sequence (whole entry): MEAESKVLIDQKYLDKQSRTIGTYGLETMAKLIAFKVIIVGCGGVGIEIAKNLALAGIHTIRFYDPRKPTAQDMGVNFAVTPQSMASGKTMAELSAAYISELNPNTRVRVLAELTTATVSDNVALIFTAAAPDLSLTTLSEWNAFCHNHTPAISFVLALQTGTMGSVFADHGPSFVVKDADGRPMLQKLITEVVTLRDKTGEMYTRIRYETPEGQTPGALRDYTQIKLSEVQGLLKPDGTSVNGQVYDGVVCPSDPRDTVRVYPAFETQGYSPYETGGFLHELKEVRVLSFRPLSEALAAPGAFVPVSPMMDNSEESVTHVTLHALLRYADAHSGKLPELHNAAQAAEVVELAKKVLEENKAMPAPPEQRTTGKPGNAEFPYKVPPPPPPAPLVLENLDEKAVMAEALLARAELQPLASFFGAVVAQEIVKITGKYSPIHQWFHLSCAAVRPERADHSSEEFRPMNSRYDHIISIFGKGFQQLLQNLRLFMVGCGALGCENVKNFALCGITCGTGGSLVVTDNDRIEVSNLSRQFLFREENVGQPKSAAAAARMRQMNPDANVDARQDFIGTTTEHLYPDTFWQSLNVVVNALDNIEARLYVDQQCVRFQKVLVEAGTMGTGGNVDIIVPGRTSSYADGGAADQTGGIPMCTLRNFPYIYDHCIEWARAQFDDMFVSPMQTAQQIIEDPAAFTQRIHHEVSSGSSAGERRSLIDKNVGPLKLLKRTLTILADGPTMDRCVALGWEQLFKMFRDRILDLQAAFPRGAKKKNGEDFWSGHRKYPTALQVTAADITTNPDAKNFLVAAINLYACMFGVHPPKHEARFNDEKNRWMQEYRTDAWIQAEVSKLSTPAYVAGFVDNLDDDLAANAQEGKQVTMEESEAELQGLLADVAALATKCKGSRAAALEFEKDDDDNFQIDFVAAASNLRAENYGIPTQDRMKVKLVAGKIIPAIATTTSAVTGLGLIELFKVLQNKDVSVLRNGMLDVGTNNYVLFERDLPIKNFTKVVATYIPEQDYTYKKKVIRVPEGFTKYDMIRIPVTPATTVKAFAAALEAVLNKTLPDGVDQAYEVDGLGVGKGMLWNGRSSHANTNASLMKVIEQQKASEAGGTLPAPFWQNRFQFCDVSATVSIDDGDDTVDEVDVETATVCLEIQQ

[3] = molecular target: AMP-activated protein kinase, AMPK (Homo sapiens) (UniProt P54646+O43741+P54619+Q9UGJ0+Q9Y478+Q13131+Q9UGI9); experiment: AMP-dependent Kinase enzyme assay. An in vitro enzyme assay that detects ADP turnover that is directly proportional to AMPK activity. This uses naive AMPK that is activated during the assay with MK-8722; format: functional; conditions: 30 µM
[4] = molecular target: Sialic acid-binding Ig-like lectin 9 (Homo sapiens) (UniProt Q9Y336); experiment: Hs-Siglec9 ALPHAscreen SOP 20170721; conditions: 10 µM
Chain of Sialic acid-binding Ig-like lectin 9 (Homo sapiens) (Q9Y336 whole entry): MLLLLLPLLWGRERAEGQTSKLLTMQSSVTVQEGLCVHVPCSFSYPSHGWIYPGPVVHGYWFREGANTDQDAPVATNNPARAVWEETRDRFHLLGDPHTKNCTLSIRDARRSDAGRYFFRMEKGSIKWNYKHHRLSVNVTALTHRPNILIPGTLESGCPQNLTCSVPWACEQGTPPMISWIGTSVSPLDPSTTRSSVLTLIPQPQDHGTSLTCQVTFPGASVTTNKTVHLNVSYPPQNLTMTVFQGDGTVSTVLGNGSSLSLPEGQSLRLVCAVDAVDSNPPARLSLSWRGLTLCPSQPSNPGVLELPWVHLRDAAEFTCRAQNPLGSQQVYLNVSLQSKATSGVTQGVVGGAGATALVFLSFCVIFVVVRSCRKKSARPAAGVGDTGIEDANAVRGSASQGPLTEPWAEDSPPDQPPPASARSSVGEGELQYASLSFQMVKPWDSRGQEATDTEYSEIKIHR

Trypanosoma cruzi = experiment: Trypanosoma cruzi phosphomannomutase and mannose-1-phosphate guanylyltransferase assay; format: functional; conditions: 10 µM
[5] = molecular target: T2, Arginase-2, mitochondrial (Homo sapiens) (UniProt P78540); experiment: in vitro enzyme assay to detect the production of urea directly proportional to the activity of Arginase II; format: functional; conditions: 33.3 µM; also: in the data most compounds retested in dose-response had high values
T2 sequence (whole entry): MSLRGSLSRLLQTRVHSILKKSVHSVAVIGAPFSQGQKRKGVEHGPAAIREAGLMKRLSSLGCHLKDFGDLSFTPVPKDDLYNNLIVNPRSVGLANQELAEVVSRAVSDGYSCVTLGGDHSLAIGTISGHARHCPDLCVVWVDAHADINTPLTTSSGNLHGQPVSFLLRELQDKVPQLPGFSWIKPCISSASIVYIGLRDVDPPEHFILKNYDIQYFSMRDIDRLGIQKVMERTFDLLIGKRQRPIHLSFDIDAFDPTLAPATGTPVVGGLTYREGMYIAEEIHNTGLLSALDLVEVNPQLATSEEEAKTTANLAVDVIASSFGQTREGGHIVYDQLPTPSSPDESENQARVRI

[6] = molecular target: T3, Proteasome subunit beta (Trypanosoma cruzi) (UniProt O96673); experiment: Trypanosoma cruzi proteasome chymotrypsin-like activity (TcProtChymo) assay.; also: in the data most compounds retested in dose-response had high values; format: functional; conditions: 9.37 µM
T3 sequence (whole entry): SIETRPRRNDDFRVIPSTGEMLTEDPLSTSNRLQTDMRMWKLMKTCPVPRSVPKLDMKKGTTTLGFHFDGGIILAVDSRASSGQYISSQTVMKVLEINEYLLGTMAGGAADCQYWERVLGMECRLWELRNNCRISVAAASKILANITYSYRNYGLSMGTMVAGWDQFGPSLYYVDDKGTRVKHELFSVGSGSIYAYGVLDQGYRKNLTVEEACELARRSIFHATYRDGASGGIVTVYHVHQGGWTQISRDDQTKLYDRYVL

Homo sapiens = species on record: Homo sapiens; experiment: To identify inhibition of the IFN signalling (Jak-Stat) pathway via expression of an eGFP reporter gene under the control of an IFN-stimulated response element (ISRE) containing MxA promoter.; format: functional; conditions: 30 µM
[7] = molecular target: T4, Tyrosyl-tRNA synthetase, putative (Trypanosoma cruzi (strain CL Brener)) (UniProt Q4DSP6); experiment: Trypanosoma cruzi tyrosyl tRNA synthetase (TcYRS) _High Tyrosine SOP; format: functional; conditions: 30 µM; also: in the data most compounds retested in dose-response had high values
T4 sequence (whole entry): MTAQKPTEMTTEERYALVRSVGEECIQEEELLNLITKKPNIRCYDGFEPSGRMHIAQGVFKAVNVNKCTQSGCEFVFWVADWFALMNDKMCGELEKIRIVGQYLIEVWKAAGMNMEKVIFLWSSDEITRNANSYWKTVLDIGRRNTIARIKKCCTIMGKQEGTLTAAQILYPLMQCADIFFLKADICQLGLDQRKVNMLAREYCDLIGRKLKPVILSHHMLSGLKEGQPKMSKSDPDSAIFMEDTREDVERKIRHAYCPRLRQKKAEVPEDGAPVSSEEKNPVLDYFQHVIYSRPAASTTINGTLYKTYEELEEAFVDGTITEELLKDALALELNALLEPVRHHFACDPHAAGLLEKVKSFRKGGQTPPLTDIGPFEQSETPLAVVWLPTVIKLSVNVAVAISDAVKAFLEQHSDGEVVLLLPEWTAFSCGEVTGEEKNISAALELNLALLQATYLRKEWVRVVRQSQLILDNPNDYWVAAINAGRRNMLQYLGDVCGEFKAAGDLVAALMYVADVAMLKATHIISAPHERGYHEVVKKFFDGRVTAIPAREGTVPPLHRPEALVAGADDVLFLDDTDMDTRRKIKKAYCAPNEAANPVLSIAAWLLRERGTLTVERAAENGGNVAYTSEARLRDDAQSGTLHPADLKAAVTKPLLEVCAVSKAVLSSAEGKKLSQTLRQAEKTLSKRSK

[8] = molecular target: T4, Tyrosyl-tRNA synthetase, putative (Trypanosoma cruzi (strain CL Brener)); experiment: Trypanosoma cruzi tyrosyl tRNA synthetase (TcYRS) SOP; format: functional; conditions: 30 µM
[9] = molecular target: Chromo domain-containing protein 1 (Saccharomyces cerevisiae (strain ATCC 204508 / S288c) (Baker's yeast)) (UniProt P32657); experiment: ScCHD-1 Enzyme Inhibition Assay; format: functional; conditions: 30 µM; also: in the data most compounds retested in dose-response had high values
Chain of Chromo domain-containing protein 1 (Saccharomyces cerevisiae (strain ATCC 204508 / S288c) (Baker's yeast)) (P32657 whole entry, the tested form may be a part): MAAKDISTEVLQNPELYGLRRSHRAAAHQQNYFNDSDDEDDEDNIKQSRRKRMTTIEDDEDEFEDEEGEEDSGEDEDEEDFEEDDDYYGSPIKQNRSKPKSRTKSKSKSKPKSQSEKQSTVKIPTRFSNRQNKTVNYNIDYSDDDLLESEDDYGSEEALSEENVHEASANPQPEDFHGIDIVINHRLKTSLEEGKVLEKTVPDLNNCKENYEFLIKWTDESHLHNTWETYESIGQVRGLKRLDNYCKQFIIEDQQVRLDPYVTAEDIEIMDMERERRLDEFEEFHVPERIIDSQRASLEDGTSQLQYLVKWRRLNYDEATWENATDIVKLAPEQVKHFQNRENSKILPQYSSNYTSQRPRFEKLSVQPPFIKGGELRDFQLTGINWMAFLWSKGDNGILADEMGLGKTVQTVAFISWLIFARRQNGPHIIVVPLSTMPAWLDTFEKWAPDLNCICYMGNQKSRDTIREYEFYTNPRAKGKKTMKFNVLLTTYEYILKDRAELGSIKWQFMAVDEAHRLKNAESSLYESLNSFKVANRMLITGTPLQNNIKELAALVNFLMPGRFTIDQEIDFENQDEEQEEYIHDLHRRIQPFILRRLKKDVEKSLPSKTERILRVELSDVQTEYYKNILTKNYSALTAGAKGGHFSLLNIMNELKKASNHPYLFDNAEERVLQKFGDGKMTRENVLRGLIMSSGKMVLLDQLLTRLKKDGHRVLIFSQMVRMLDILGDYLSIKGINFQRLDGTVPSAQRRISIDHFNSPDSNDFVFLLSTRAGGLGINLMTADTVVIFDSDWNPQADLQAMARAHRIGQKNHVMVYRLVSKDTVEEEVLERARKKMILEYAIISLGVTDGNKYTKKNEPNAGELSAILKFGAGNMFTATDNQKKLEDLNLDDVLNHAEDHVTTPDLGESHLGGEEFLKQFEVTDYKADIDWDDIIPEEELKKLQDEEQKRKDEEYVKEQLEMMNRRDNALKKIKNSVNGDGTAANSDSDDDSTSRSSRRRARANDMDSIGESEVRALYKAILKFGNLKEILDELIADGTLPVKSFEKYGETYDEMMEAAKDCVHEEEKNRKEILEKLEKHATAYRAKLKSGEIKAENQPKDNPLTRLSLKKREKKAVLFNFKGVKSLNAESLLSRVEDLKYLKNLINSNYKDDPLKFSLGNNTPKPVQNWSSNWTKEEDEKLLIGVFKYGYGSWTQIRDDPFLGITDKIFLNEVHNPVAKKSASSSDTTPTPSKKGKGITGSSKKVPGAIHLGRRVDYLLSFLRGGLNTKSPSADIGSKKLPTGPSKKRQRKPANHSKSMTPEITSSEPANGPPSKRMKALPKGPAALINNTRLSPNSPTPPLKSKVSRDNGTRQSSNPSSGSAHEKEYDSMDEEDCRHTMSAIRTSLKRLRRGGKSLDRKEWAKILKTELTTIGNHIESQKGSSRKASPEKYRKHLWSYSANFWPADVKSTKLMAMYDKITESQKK

SMILES	Percent Effect [1]	Percent Effect [2]	Percent Effect [3]	Percent Effect [4]	Percent Effect (Trypanosoma cruzi)	Percent Effect [5]	Percent Effect [6]	Percent Effect (Homo sapiens)	Percent Effect [7]	Percent Effect [8]	Percent Effect [9]
Cn1c(C(F)(F)F)nn(CCNC(=O)c2cnc3ccccc3n2)c1=O	-2.81%	13.7%	4.14%	14.5%	3.33%	0.909%	-1.95%	-0.549%	3.23%	12.5%	-3.18%
CCc1nnc(CN(C)c2nc(C(C)C)nc3c2cnn3C)o1	3.23%	4.17%	6.88%	-0.661%	-3.6%	2.21%	16.8%	-1.37%	-2.1%	2.56%	1.23%
Cc1cc(C)n(CC2CCCN2C(=O)Cc2c(C)noc2C)n1 (stereo unspecified)	-7.56%	8.11%	-14.7%	23.5%	2.92%	-9.62%	9.37%	15.8%	4.43%	13.6%	-11.4%
Cc1cn2nc(N3CCCN(Cc4noc(C)n4)CC3)sc2n1	-4%	11.4%	7.75%	2.12%	-2.97%	1.94%	13.4%	0.85%	7.29%	12.7%	-14.4%
CO[C@H]1CCN(S(=O)(=O)c2cn(C)cn2)[C@H]1Cc1cnn(C)c1	-4.55%	2.67%	1.72%	2.33%	-2.51%	-52.9%	6.15%	1.21%	-4.17%	-25%	-4.77%
OCc1ccc(Cl)c(NCc2cccnc2)c1	-4.1%	0%	-0.207%	-4.73%	-1.85%	2.37%	2.01%	-2.65%	0%	-5.2%	-6.29%
CC(C)C(=O)N1CCN(C(=O)c2cscn2)[C@H]2CS(=O)(=O)C[C@H]21	-2.31%	15.3%	-5.83%	5.33%	2.04%	4.42%	13.9%	-3.92%	3.16%	12.8%	-0.218%
CC(O)CC(C)(C)CNC(=O)NCc1cccc(-n2cncn2)c1 (stereo unspecified)	-3.57%	-2.7%	-0.791%	7.51%	2.64%	4.22%	9.53%	-9.29%	0%	1.24%	-0.141%
CN(Cc1cccc(F)c1)S(=O)(=O)N1CCOCC1	-1.93%	7.89%	1.93%	-0.448%	-0.876%	-1.18%	24.4%	9.7%	2.13%	13%	-6.29%
Cc1cnc(N2CCCC3(CCN(Cc4csc(C)n4)C3=O)C2)nc1 (stereo unspecified)	-1.53%	10.7%	2.83%	3.4%	0.965%	-54.3%	5.64%	-4.88%	4.17%	20%	-8.92%
O=C(Cc1ccsc1)N1C[C@@H]2CN(Cc3ccoc3)CCO[C@@H]2C1	-1.51%	0%	4.82%	8.18%	1.86%	0.955%	14.6%	-8.8%	0%	7.69%	11.3%
